In PubChem BioAssay (NCI):
Several values for one entry are separate records, joined by “and”; a condition that tells them apart may be missing. Equal values may be shown once. About 83,000 compounds went through this panel and 20% of them were active in at least one assay; those are over-represented in the sample as a whole.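 Note: values are percent growth. 100 is the growth of untreated cells, values between 100 and 0 indicate rising inhibition; between -100 and 0 indicates cell death.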 Activity calls are given as the source filed them. Rule for the calls: active = growth percent below 10; inactive = the rest.

Test system: MDA-MB-468 breast
Experiment: NCI-60 one-dose screen, 48 h (100 = growth as untreated, 0 = no growth, -100 = all killed)
Settings: 10 µM unless noted

Compound | growth
Nc1ccc2cc3ccc(N)cc3nc2c1 | 112% (inactive) and -42% (active)
COc1ccc(Cn2c(NCCN=C(N)N)nc(=O)n(Cc3ccc(F)cc3)c2=O)cc1 | 56.7% (inactive) and 33.4% (inactive)
CC(NCCC(c1ccccc1)c1ccccc1)c1ccccc1 (stereo not drawn) | 49% (inactive)
CCCCNC(=O)c1ccc(OCC)cc1 | 117% (inactive)
O=C(O)COc1ccc2c(=O)c3sc4c(=O)c5ccccc5c(=O)c4c3c(=O)c2c1 | 26.4% (inactive)
O=C(Nc1cccc(F)c1)Nc1cccc(Cl)c1 | 90% (inactive)
CC[C@H](C)[C@H](NC(=O)[C@H](CCCNC(=N)N)NC(=O)[C@H](Cc1c[nH]c2ccccc12)NC(=O)[C@@H](NC(=O)[C@H](CCCCN)NC(=O)[C@H](CCCCN)NC(=O)[C@@H](NC(=O)[C@@H](NC(=O)[C@@H](NC(=O)[C@H](CCCCN)NC(=O)[C@H](Cc1ccccc1)NC(=O)[C@H](CCCCN)NC(=O)[C@H](CCCCN)NC(=O)[C@H](Cc1ccccc1)NC(=O)[C@@H](NC(=O)[C@@H](N)CCCCN)[C@@H](C)CC)[C@@H](C)O)[C@@H](C)CC)[C@@H](C)CC)C(C)C)C(=O)N[C@@H](Cc1ccccc1)C(=O)NCC(=O)N[C@@H](CCCNC(=N)N)C(=O)N[C@@H](Cc1ccccc1)C(N)=O | 28.8% (inactive)
CCNCCNc1cc(-c2ccc(C(F)(F)F)cc2)c(C#N)c2nc3ccccc3n12 | -73.6% (active)
COc1cccc(-c2cc(-c3cccc(Cl)c3)c(C#N)c(=O)[nH]2)c1 | 70.1% (inactive)
COc1ccc(C(=S)N2CCN(c3ccccc3Cl)CC2)cc1OC | 92.1% (inactive)
O=c1[nH]c2ccccc2cc1-c1nc2ccc(Cl)cc2[nH]1 | 60.7% (inactive)
CCOC(=O)c1cc2c(n1Cc1cccc(OC)c1)-c1oncc1CCC2 | 11.9% (inactive)
CCN=C1C=CC(=C(c2ccc(N(CC)CC)cc2)c2ccc(N(CC)CC)cc2)c2ccccc21 | -74.1% (active)
CNCc1cccc2c1OCCOCCOCCC(C)S(=O)(=O)c1ccc(cc1)-c1cnc(N)c(n1)C(=O)N2 (stereo not drawn) | 53.1% (inactive)
COC(=O)/C=C1\S/C(=N\NS(=O)(=O)c2ccc(C)cc2)N(c2ccccc2)C1=O | 102% (inactive)
C/C(=N/NC(N)=S)c1ccc(Nc2nc(SCC(C)C)nc(-c3ccc(F)cc3)c2C#N)cc1 | -19.4% (active)
Cn1cc(-c2nn3cc(-c4ccncc4)nc3s2)c2cc(Br)ccc21 | 74.9% (inactive)

Compound | growth
O=C(CNS(=O)(=O)Cc1ccccc1)NNc1ccccc1 | 79.4% (inactive)
C=C(C=O)[C@@H]1CC[C@]2(CO)CC[C@]3(C)[C@H](CC[C@@H]4[C@@]5(C)CCCNC(C)(C)[C@@H]5CC[C@]43C)[C@@H]12 | 48.6% (inactive)
O=C(OCC1CCCO1)c1ccc([N+](=O)[O-])cc1 (stereo not drawn) | 88.9% (inactive)
COc1ccc(C2C(C#N)=C(N)Oc3c2sc2ccc(C)cc32)cc1 (stereo not drawn) | -13.2% (active)
O=[N+]([O-])c1cccc(-c2ncc(-c3ccc(Cl)cc3Cl)[nH]2)c1 | 47.6% (inactive)
O=C(CN1C(=O)NC2NC(=O)NC21)N/N=C/c1ccc(Cl)cc1Cl (stereo not drawn) | 99.9% (inactive)
COc1ccc(-c2nc(N/N=C/c3c[nH]c4ccccc34)nc(N3CCOCC3)c2C#N)cc1 | 97.8% (inactive)
C/C(=C\C(=O)c1ccc(Cl)cc1)c1ccc(Cl)cc1 | 5.65% (active)
COc1cc(-c2nn(C)nc2-c2cc3ccccc3s2)cc(OC)c1OC | 39.8% (inactive)
CNCCn1c(=O)c2cc(OC)c(OC)cc2c2ccc3cc4c(cc3c21)OCO4 | -53.9% (active)
O=C1C=CC(=O)N1c1ccc2c(c1)Cc1cc(F)ccc1-2 | 92.6% (inactive)
O=C(CBr)CN1C(=O)c2ccccc2C1=O | 103% (inactive)
CC1(C)[C@@H](OC(=O)CCC(=O)O)CC[C@]2(C)[C@H]3C(=O)C=C4[C@@H]5C[C@@](C)(C(=O)O)CC[C@]5(C)CC[C@@]4(C)[C@]3(C)CC[C@@H]12 | -0.77% (active)
COc1ccc(/C=C/C(=O)c2cc(OC)c(OC)c(OC)c2)cc1OCc1cn(Cc2ccc(F)cc2)nn1 | 25.2% (inactive)
COc1ccc(-c2nc3cc(Cl)c(Cl)cc3n2CC(=O)N=Nc2c(O)[nH]c3ccccc23)cc1 | 60.6% (inactive)
COC(=O)C1=C(C)NC(C)=C(C(=O)OCC(C)C)C1c1ccccc1[N+](=O)[O-] (stereo not drawn) | 44.7% (inactive)
